ID4 binder: binders of human ID4 protein; P47928; small molecule microarray, Flag-ID4 binding, fluorescence F/B; calls only; hit rate 1.2% among 31,000; call rule not given here;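 note: a binder raises fluorescence above local background on the spot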
STK33 inh: inhibitors of human STK33 kinase; hit rate 0.44% among 27,000; Q9BYT3; inhibition, % at 12.5 µM; ADP-Glo luminescence, MBP substrate; in the data active = inhibition above about 20%; inconclusive = no clear call, values can overlap the other calls
Target sequence (Q9BYT3 whole entry, looked up): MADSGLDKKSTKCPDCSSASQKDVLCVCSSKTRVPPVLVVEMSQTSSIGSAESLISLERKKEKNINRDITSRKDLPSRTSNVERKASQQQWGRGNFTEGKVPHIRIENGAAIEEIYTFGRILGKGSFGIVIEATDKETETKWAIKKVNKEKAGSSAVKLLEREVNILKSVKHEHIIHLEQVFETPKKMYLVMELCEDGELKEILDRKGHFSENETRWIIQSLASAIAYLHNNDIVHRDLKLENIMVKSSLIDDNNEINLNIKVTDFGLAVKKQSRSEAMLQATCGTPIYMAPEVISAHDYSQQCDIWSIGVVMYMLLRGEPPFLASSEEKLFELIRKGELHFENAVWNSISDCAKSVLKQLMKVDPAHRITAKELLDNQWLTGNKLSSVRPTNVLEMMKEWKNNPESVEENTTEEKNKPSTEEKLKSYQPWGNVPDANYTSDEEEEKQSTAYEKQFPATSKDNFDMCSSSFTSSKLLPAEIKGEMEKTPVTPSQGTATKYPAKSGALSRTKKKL
p53 PUMA act: restores mutant p53 pathway signaling in SW480 cells | activation, % at 9.98 µM | SW480 PUMA-promoter luciferase, p53 mutant reactivation | hit rate 1.5% among 28,000; in the data active = activation above about 52%; inconclusive = no clear call, values can overlap the other calls
Starred values were filed as active, the others as inactive; i = inactive; ? = inconclusive; . = not tested or not shown; + = active, no number. This is a sample that favours compounds with a hit; in the whole collection about 2% have one here.

SMILES	ID4 binder	STK33 inh	p53 PUMA act
CCn1c(SCC(=O)Nc2cccc(C(F)(F)F)c2)nnc1-c1ccc(C)cc1	i	-2	-15
O=C(CSc1ncnc2sc3c(c12)CCCC3)N1CCc2ccccc21	i	0	-4
C=CCn1c(NCc2cc(C)ccc2O)nc2ccccc21	.	1	.
COC(=O)COc1cccc(NC(=O)c2cccs2)c1	i	1	-6
CC(=O)N[C@@H](Cc1c[nH]c2ccccc12)C(N)=O	i	-1	.
O=C(NCCNC(=O)c1ccco1)c1ccco1	i	0	1
CC(C)C[C@@H]1NC(=O)[C@@H]2C[C@H](C(=O)NCc3ccc(F)cc3)[C@H](c3cccc(OCCO)c3)N2C1=O	i	5	.
CC(=O)N(C)C[C@@H]1Oc2cc(-c3ccccc3C)ccc2S(=O)(=O)N([C@H](C)CO)C[C@@H]1C	+	.	-12
O=C1O[C@H](c2ccccc2)[C@H](c2ccccc2)N2[C@H]1[C@@H](C(=O)N1CCN(c3ncccn3)CC1)[C@]1(C(=O)Nc3ccc(C#CCCO)cc31)[C@H]2c1ccccc1OCCO	i	24*	.
Cc1cccc(OCC(=O)Nc2cccc(C(=O)O)c2C)c1	i	1	23
Cc1cccnc1NC(=S)Nc1ccc(S(N)(=O)=O)cc1	i	?	66*
CC(C)(OC(=O)c1ccccc1)[C@@H]1Cc2cc3ccc(=O)oc3cc2O1	i	-1	13
CCOC(=O)CSc1ncnc2c1sc1nc3c(cc12)COC(C)(C)C3	i	0	-17
Cc1ccc(NC(=O)COc2c(C)cc(Cl)cc2Cl)c([N+](=O)[O-])c1	i	-2	17
NCCCCCCNC(=O)[C@@H]1C[C@@H]2C(=O)NCC(=O)N2[C@@H]1c1ccc(O)cc1	+	.	.
COc1ccccc1OCC(=O)Nc1cccc(-c2nc3ccccc3s2)c1	i	5	67*
NC(=O)NCC#Cc1ccc2c(c1)[C@]1(C(=O)N2)[C@H](C(=O)Nc2nc3ccccc3s2)[C@H]2C(=O)O[C@H](c3ccccc3)[C@H](c3ccccc3)N2[C@@H]1c1ccccc1OCCO	i	?	.
COc1ccc(C)cc1NC(=O)C(C)NS(=O)(=O)c1ccc(Cl)cc1 (stereo unspecified)	i	-2	-2
C[C@@H]1O[C@@H](O[C@@H]2[C@@H](O)[C@H](OCCc3ccc(O)c(O)c3)O[C@H](CO[C@@H]3OC[C@](O)(CO)[C@H]3O)[C@H]2OC(=O)/C=C/c2ccc(O)c(O)c2)[C@H](O[C@@H]2OC[C@H](O)[C@H](O)[C@H]2O)[C@H](O)[C@H]1O	.	0	5
CSc1nc2n(n1)C(=O)CC(C)(C)N2	i	.	-1
COC(=O)c1cccc(NC(=O)CN(c2cccc(F)c2)S(C)(=O)=O)c1C	i	-4	0
COc1cc(/C=C/c2cc(O)cc(O)c2)ccc1O[C@@H]1O[C@H](CO)[C@@H](O)[C@H](O)[C@H]1O	i	-1	66*
CCCn1cnc2cc(NCc3ccccn3)ccc21	i	2	78*
O=C(Nc1sc2c(c1C(=O)NCc1ccco1)CCCC2)c1ccccc1[N+](=O)[O-]	i	1	-1
COc1ccc(CNc2nc3ccccc3n2C)c(O)c1	i	-1	142*
SMILES	ID4 binder	STK33 inh	p53 PUMA act
O=C(Nc1ccccc1C(=O)NCc1ccco1)c1ccccc1Cl	i	-1	0
COc1cc(S(=O)(=O)n2cnc3ccccc32)c(OC)cc1Cl	i	4	-2
COC(=O)c1ccccc1NC(=O)c1cc(-c2ccccn2)nc2c(C)c(Cl)ccc12	i	-4	-13
CN(C)c1nc(N)nc(CSc2ncc(Cl)cc2Cl)n1	i	1	62*
O=C(COc1ccc(Cl)cc1)Nc1ccc(O)cc1C(=O)O	i	0	-4
COc1ccc(Cl)cc1NC(=O)CC(C(=O)O)N1CCNCC1 (stereo unspecified)	i	2	11
COc1cccc2cc(-c3nnc(SCC(=O)N4c5ccccc5Sc5ccccc54)n3C)oc12	i	3	10
Cc1ccc(-c2noc(CCC(=O)NC(C)(C)C)n2)cc1	i	5	61*
C[C@H](CO)N1C[C@H](C)[C@@H](CN(C)C(=O)Nc2cc(F)ccc2F)Oc2cc(C#CC3CCCC3)ccc2S1(=O)=O	i	.	.
CCN(CC)CCSc1nnc2c3cc(C)ccc3n(C)c2n1	i	-2	-4
Cc1cc(C)nc(SC(C)C(=O)Nc2cccc3ccccc23)n1 (stereo unspecified)	i	-1	-1
Cc1cc2nn(-c3cccc4ccccc34)nc2cc1NC(=O)COc1ccc([N+](=O)[O-])cc1	i	5	-23
CC(=O)c1cccc(NC(=O)C2CCCN(S(=O)(=O)c3ccccc3)C2)c1 (stereo unspecified)	+	2	-4
C[C@@H]1O[C@@H](O[C@H]2[C@H](OC(=O)[C@]34CCC(C)(C)C[C@H]3C3=CCC5[C@@]6(C)C[C@H](O)[C@H](O[C@@H]7O[C@H](C(=O)O)[C@@H](O)[C@H](O)[C@H]7O)[C@@](C)(CO)C6[C@H](O)C[C@@]5(C)[C@]3(C)C[C@H]4O)O[C@@H](CO)[C@@H]2O)[C@H](O)[C@H](O)[C@H]1O[C@@H]1OC[C@@H](O)[C@H](O[C@H]2OC[C@](O)(CO)[C@H]2O)[C@H]1O (stereo partly specified)	i	-4	11
CC(=O)c1cccc(-n2c(CCC(=O)O)ccc2-c2ccc(C)cc2)c1	+	-6	11
Cc1nc(SCC(=O)c2ccccc2)c2sc3nc4c(cc3c2n1)COC(C)(C)C4	i	1	91*
CCC(Oc1ccccc1)C(=O)Nc1cccc(NC(C)=O)c1 (stereo unspecified)	i	3	-7
CC(=O)c1cccc(NC(=O)Nc2nn(Cc3c(F)cccc3Cl)cc2Br)c1	i	0	-55
Cc1ccc(OCC(=O)Nc2cccc(C(=O)O)c2C)cc1	i	-9	66*
O=C(COc1ccccc1)Nc1ccc([N+](=O)[O-])cc1O	i	4	3
O=C(CSc1nnc(-c2ccc(Cl)cc2)o1)Nc1ccccc1C(F)(F)F	i	-2	68*
CCn1c(SCC(=O)Nc2ccc(F)cc2F)nnc1-c1ccccc1OC	i	1	-23
NCCNc1ccc([N+](=O)[O-])c(NCCO)c1	+	-3	-19
O=C(Cn1cc(C(=O)c2ccccc2F)c2ccccc21)Nc1cccc(C(F)(F)F)c1	i	-1	6
